Key:
Assay in all cases: DAPPL (digital affinity profiling via proximity ligation, sequencing); 10 mM Tris-HCl pH 7.5, 50 mM NaCl, 1 mM DTT, 4% glycerol, room temperature, 30 min; GST-TFs on glutathione beads, 16-mer random dsDNA library, 0.1% formaldehyde crosslink after washing; high values mean tight binding
Settings in all cases: protein: recombinant; tags: N-terminal GST; dsDNA, one strand shown
FLI1 = biological target: T1, FLI1 (Homo sapiens, UniProt Q01543 1-452)
T1 sequence: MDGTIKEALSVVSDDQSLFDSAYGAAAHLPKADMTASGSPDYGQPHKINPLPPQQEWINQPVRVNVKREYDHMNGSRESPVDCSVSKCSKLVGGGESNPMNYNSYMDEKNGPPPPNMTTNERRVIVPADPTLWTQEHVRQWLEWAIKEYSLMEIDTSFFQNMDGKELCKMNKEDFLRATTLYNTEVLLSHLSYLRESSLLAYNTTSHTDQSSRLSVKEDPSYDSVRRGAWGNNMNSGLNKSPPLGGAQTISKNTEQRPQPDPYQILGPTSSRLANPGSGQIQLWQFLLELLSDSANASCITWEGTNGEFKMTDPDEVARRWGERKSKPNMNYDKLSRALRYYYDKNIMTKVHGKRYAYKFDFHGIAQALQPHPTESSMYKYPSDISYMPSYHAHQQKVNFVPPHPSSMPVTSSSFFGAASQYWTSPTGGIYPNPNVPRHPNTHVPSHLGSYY
Method in brief: (§1)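 After expression in yeast as GST fusions, human transcription factors were bound to glutathione beads, DNA-barcoded and mixed with a tag-only sample. The pools were incubated with 200 nmole of a 16-mer random double-stranded DNA library in Tris/NaCl/DTT/glycerol buffer (30 min, room temperature), washed and crosslinked with 0.1% formaldehyde. Proximity ligation with BsaI/T4 ligase ran for 1 h at 37 °C, before PCR amplification and sequencing on an Illumina NextSeq500. Binding signal is a hexamer's read frequency for a factor divided by its frequency for the tag-only sample.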

ELK1 = biological target: T2, ELK1 (Homo sapiens, UniProt P19419 1-428)
T2 sequence: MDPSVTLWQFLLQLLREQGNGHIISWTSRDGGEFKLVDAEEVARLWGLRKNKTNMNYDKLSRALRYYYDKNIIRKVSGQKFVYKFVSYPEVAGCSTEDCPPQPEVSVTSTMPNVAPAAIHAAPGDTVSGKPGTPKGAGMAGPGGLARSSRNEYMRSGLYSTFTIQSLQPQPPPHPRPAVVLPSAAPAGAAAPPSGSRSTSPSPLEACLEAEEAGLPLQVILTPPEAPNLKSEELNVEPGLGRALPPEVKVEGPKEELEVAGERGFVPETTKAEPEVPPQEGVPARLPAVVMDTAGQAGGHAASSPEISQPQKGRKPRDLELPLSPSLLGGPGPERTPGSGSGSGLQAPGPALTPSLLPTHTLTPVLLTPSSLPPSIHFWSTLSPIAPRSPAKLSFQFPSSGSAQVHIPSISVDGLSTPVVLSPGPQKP
Method in brief: as §1

GABPA = biological target: T3, GABPA (Homo sapiens, UniProt Q06546 1-454)
T3 sequence: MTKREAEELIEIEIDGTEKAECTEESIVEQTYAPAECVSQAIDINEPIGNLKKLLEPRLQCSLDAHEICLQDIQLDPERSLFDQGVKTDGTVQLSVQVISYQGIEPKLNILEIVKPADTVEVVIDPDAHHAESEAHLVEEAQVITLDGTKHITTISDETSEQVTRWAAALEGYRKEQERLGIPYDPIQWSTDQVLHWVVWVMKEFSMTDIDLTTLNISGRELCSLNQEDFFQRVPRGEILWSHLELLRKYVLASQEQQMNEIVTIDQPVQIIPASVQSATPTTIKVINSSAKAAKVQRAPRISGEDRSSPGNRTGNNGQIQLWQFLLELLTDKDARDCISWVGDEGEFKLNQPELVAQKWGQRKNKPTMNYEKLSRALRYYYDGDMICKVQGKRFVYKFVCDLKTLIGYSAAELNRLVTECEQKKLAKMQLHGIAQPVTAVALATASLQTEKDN
Method in brief: as §1

ERG = biological target: T4, ERG (Homo sapiens, UniProt P11308 1-479)
T4 sequence: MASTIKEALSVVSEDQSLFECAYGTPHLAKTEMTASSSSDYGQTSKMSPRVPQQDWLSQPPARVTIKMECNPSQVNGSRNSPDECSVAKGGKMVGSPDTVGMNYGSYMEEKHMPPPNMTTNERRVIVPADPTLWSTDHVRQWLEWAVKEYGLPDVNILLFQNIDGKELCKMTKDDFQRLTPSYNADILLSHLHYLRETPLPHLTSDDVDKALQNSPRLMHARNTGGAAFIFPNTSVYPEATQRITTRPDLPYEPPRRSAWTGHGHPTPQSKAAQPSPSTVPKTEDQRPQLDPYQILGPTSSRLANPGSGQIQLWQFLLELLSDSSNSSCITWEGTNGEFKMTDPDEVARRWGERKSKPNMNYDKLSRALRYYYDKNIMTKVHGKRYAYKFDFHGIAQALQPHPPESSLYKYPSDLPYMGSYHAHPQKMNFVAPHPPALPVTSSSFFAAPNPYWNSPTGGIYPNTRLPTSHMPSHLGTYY
Method in brief: as §1

ELF1 = ELF1 (Homo sapiens, UniProt P32519 1-619)
Method in brief: as §1

EHF = biological target: T5, EHF (Homo sapiens, UniProt Q9NZC4 1-300)
T5 sequence: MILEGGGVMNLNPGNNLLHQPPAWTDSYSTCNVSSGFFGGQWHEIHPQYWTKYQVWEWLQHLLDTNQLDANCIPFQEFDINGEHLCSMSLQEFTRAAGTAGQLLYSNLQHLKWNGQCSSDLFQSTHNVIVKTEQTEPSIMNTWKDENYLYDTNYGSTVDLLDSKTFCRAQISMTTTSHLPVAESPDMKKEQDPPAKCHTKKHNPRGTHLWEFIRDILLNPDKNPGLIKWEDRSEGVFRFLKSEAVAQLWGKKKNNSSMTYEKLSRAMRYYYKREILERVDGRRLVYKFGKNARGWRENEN
Method in brief: as §1

SPI1 = SPI1 (Homo sapiens, UniProt P17947 1-270)
Method in brief: as §1

SPIB = SPIB (Homo sapiens, UniProt Q01892 1-262)
Method in brief: as §1

ELK3 = biological target: T6, ELK3 (Homo sapiens, UniProt P41970 1-407)
T6 sequence: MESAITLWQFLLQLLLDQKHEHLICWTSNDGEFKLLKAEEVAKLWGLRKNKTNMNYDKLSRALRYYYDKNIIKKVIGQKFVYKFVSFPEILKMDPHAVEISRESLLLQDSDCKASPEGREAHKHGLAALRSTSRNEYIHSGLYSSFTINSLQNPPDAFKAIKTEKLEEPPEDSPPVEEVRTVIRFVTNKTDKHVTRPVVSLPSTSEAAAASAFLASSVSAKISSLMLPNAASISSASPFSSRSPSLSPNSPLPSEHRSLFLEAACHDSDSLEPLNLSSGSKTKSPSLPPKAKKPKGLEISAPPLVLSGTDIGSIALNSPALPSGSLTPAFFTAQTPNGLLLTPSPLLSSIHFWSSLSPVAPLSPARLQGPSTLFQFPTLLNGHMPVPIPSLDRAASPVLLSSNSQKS
Method in brief: as §1

SPIB, sequence (Q01892 whole entry): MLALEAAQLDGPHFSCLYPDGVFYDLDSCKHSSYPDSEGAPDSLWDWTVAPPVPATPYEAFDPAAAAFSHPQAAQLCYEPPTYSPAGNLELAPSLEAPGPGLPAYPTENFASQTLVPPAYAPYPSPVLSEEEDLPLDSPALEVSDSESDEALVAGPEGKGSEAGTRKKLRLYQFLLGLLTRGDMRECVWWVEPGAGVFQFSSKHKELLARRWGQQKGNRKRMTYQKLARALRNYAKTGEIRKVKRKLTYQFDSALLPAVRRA
ELF1, sequence (P32519 whole entry): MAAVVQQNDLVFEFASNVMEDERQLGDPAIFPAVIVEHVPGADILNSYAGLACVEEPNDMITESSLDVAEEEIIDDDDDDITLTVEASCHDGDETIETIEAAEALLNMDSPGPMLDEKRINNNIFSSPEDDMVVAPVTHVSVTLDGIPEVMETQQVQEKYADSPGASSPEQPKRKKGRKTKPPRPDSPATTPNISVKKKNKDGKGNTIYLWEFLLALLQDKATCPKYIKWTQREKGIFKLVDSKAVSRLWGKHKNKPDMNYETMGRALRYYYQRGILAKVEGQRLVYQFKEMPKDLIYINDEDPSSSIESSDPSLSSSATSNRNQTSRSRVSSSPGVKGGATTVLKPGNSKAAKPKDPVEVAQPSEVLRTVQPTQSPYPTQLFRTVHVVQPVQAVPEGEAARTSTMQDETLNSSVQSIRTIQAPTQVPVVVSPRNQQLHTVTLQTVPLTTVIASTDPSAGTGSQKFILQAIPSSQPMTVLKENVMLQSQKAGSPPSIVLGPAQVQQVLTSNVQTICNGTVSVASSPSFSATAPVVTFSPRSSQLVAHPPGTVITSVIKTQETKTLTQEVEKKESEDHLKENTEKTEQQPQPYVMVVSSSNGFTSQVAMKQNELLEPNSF

Sequence: GGCTTC
- binding signal (FLI1): 1.68 fold enrichment (6-mer frequency, TF over GST control)
- binding signal (ELK1): 1.8 fold enrichment (6-mer frequency, TF over GST control)
- binding signal (GABPA): 1.57 fold enrichment (6-mer frequency, TF over GST control)
- binding signal (ERG): 1.79 fold enrichment (6-mer frequency, TF over GST control)
- binding signal (ELF1): 1.62 fold enrichment (6-mer frequency, TF over GST control)
- binding signal (EHF): 1.78 fold enrichment (6-mer frequency, TF over GST control)
- binding signal (SPI1): 1.65 fold enrichment (6-mer frequency, TF over GST control)
- binding signal (SPIB): 1.78 fold enrichment (6-mer frequency, TF over GST control)
- binding signal (ELK3): 1.81 fold enrichment (6-mer frequency, TF over GST control)

Sequence: TTCTTT
- binding signal (FLI1): 1.18 fold enrichment (6-mer frequency, TF over GST control)
- binding signal (ELK1): 1.13 fold enrichment (6-mer frequency, TF over GST control)
- binding signal (GABPA): 1.21 fold enrichment (6-mer frequency, TF over GST control)
- binding signal (ERG): 1.27 fold enrichment (6-mer frequency, TF over GST control)
- binding signal (ELF1): 1.35 fold enrichment (6-mer frequency, TF over GST control)
- binding signal (EHF): 1.11 fold enrichment (6-mer frequency, TF over GST control)
- binding signal (SPI1): 1.23 fold enrichment (6-mer frequency, TF over GST control)
- binding signal (SPIB): 1.21 fold enrichment (6-mer frequency, TF over GST control)
- binding signal (ELK3): 1.17 fold enrichment (6-mer frequency, TF over GST control)

Sequence: CAATAC
- binding signal (FLI1): 1.25 fold enrichment (6-mer frequency, TF over GST control)
- binding signal (ELK1): 1.29 fold enrichment (6-mer frequency, TF over GST control)
- binding signal (GABPA): 1.23 fold enrichment (6-mer frequency, TF over GST control)
- binding signal (ERG): 1.23 fold enrichment (6-mer frequency, TF over GST control)
- binding signal (ELF1): 1.24 fold enrichment (6-mer frequency, TF over GST control)
- binding signal (EHF): 1.2 fold enrichment (6-mer frequency, TF over GST control)
- binding signal (SPI1): 1.25 fold enrichment (6-mer frequency, TF over GST control)
- binding signal (SPIB): 1.17 fold enrichment (6-mer frequency, TF over GST control)
- binding signal (ELK3): 1.28 fold enrichment (6-mer frequency, TF over GST control)

Sequence: AATAAT
- binding signal (FLI1): 1.23 fold enrichment (6-mer frequency, TF over GST control)
- binding signal (ELK1): 1.24 fold enrichment (6-mer frequency, TF over GST control)
- binding signal (GABPA): 1.31 fold enrichment (6-mer frequency, TF over GST control)
- binding signal (ERG): 1.33 fold enrichment (6-mer frequency, TF over GST control)
- binding signal (ELF1): 1.28 fold enrichment (6-mer frequency, TF over GST control)
- binding signal (EHF): 1.36 fold enrichment (6-mer frequency, TF over GST control)
- binding signal (SPI1): 1.24 fold enrichment (6-mer frequency, TF over GST control)
- binding signal (SPIB): 1.32 fold enrichment (6-mer frequency, TF over GST control)
- binding signal (ELK3): 1.39 fold enrichment (6-mer frequency, TF over GST control)

Sequence: ATGGCA
- binding signal (FLI1): 1.26 fold enrichment (6-mer frequency, TF over GST control)
- binding signal (ELK1): 1.22 fold enrichment (6-mer frequency, TF over GST control)
- binding signal (GABPA): 1.26 fold enrichment (6-mer frequency, TF over GST control)
- binding signal (ERG): 1.27 fold enrichment (6-mer frequency, TF over GST control)
- binding signal (ELF1): 1.24 fold enrichment (6-mer frequency, TF over GST control)
- binding signal (EHF): 1.35 fold enrichment (6-mer frequency, TF over GST control)
- binding signal (SPI1): 1.21 fold enrichment (6-mer frequency, TF over GST control)
- binding signal (SPIB): 1.19 fold enrichment (6-mer frequency, TF over GST control)
- binding signal (ELK3): 1.22 fold enrichment (6-mer frequency, TF over GST control)

Sequence: TAGCCT
- binding signal (FLI1): 1.27 fold enrichment (6-mer frequency, TF over GST control)
- binding signal (ELK1): 1.21 fold enrichment (6-mer frequency, TF over GST control)
- binding signal (GABPA): 1.18 fold enrichment (6-mer frequency, TF over GST control)
- binding signal (ERG): 1.23 fold enrichment (6-mer frequency, TF over GST control)
- binding signal (ELF1): 1.28 fold enrichment (6-mer frequency, TF over GST control)
- binding signal (EHF): 1.26 fold enrichment (6-mer frequency, TF over GST control)
- binding signal (SPI1): 1.23 fold enrichment (6-mer frequency, TF over GST control)
- binding signal (SPIB): 1.2 fold enrichment (6-mer frequency, TF over GST control)
- binding signal (ELK3): 1.14 fold enrichment (6-mer frequency, TF over GST control)

Sequence: CCTATC
- binding signal (FLI1): 1.27 fold enrichment (6-mer frequency, TF over GST control)
- binding signal (ELK1): 1.27 fold enrichment (6-mer frequency, TF over GST control)
- binding signal (GABPA): 1.13 fold enrichment (6-mer frequency, TF over GST control)
- binding signal (ERG): 1.15 fold enrichment (6-mer frequency, TF over GST control)
- binding signal (ELF1): 1.15 fold enrichment (6-mer frequency, TF over GST control)
- binding signal (EHF): 1.18 fold enrichment (6-mer frequency, TF over GST control)
- binding signal (SPI1): 1.14 fold enrichment (6-mer frequency, TF over GST control)
- binding signal (SPIB): 1.31 fold enrichment (6-mer frequency, TF over GST control)
- binding signal (ELK3): 1.45 fold enrichment (6-mer frequency, TF over GST control)

Sequence: AAATGA
- binding signal (FLI1): 1.23 fold enrichment (6-mer frequency, TF over GST control)
- binding signal (ELK1): 1.32 fold enrichment (6-mer frequency, TF over GST control)
- binding signal (GABPA): 1.26 fold enrichment (6-mer frequency, TF over GST control)
- binding signal (ERG): 1.3 fold enrichment (6-mer frequency, TF over GST control)
- binding signal (ELF1): 1.26 fold enrichment (6-mer frequency, TF over GST control)
- binding signal (EHF): 1.23 fold enrichment (6-mer frequency, TF over GST control)
- binding signal (SPI1): 1.45 fold enrichment (6-mer frequency, TF over GST control)
- binding signal (SPIB): 1.37 fold enrichment (6-mer frequency, TF over GST control)
- binding signal (ELK3): 1.26 fold enrichment (6-mer frequency, TF over GST control)

Reference: paper PMC7862700, “An all-to-all approach to the identification of sequence-specific readers for epigenetic DNA modifications on cytosine”
